Screening results as filed in PubChem.
NR2F2 inh: NR2F2 transcriptional activity inhibitors, primary screen, cell-based, luciferase reporter, HEK293T, luminescence. COUP transcription factor 2 (Homo sapiens), P24468. HEK293T NGFI-A luciferase reporter. inhibition, % at 8.6 µM. actives 0.7% (n = 370,000);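 active = inhibition above a per-plate cutoff, mean inhibition of test wells between control levels plus 3 SD, cut at about 38% in these data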;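 also: cells cotransfected with COUP-TFII expression vector driving the NGFI-A reporter; 0% = median of COUP-TF2 test wells and 100% = reporter-only cells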
Target sequence (P24468 whole entry, looked up): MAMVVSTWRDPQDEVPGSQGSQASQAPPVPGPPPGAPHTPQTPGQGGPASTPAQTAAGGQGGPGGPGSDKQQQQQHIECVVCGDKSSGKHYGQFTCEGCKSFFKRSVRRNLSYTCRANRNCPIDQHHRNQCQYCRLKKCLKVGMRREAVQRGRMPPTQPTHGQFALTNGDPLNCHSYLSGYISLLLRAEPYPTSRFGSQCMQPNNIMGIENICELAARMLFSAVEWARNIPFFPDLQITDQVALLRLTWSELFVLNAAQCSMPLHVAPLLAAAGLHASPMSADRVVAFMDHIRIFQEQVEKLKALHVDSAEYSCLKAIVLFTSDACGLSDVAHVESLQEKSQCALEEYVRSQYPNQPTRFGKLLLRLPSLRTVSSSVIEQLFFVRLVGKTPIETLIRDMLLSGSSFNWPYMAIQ
SRC3 inh: SRC3 coactivator transcriptional activity inhibitors, primary screen, cell-based, luminescence | AID 588352, 2011 | inhibition, % at 3.6 µM | actives 0.17% (n = 360,000) | Nuclear receptor coactivator 3 (Homo sapiens), Q9Y6Q9 | HEK293 GAL4-SRC3 luciferase reporter;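 active = inhibition above a per-campaign cutoff, the mean of all compounds plus 3 SD, cut at about 60% in these data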;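 also: 0% = DMSO-treated cells and 100% = gossypol-treated cells at 36 µM; higher means less SRC3-driven luciferase light from the GAL4 reporter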
LRH-1 inv ag: LRH-1 (NR5A2) inverse agonists, primary screen, cell-based, luminescence, HEK293T, StAR-luciferase reporter; LRH-1 transfected, 24 h; inhibition, % at 3.6 µM; actives 0.13% (n = 360,000); AID 602396, 2012; Nuclear receptor subfamily 5 group A member 2 (Homo sapiens), O00482;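 active = inhibition above the mean inhibition of all tested compounds plus 3 SD, cut at about 73% in these data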;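 also: 0% = DMSO wells and 100% = reporter-only cells lacking LRH-1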
NCOA2 inhibitor: inhibition of GAL4-SRC2 driven luciferase reporter, primary screen, SRC2 inhibitor project, cell-based, luminescence. HEK293 GAL4-SRC2 luciferase reporter. inhibition, % at 9 µM. actives 0.17% (n = 370,000);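 active = inhibition above the mean inhibition of all tested compounds plus 3 SD, set per campaign, cut at about 52% in these data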;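 also: 0% = DMSO treated cells and 100% = cells given Gossypol at 36 µM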
Gli-Sufu antag: Gli-Sufu pathway antagonists, primary screen, luciferase luminescence, Sufu-KO-LIGHT cells, uHTS; actives 0.74% (n = 340,000); inhibition, % at 5 µM; Sufu-KO-LIGHT fibroblasts, Gli luciferase reporter luminescence; AID 588413, 2011;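 active = inhibition above about 55%, limit read from the data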;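 also: 0% = DMSO-treated cells and 100% = wells with medium but no cells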
SRC1 inh: SRC1 coactivator transcriptional activity inhibitors, primary screen, cell-based, luminescence | inhibition, % at 3.6 µM | actives 0.12% (n = 360,000) | AID 588354, 2011 | Nuclear receptor coactivator 1 (Homo sapiens), Q15788 | HEK293 GAL4-SRC1 luciferase reporter;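 active = inhibition above the campaign mean plus 3 SD, with each screening campaign given its own cutoff, cut at about 60% in these data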;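 also: 0% = DMSO treated cells and 100% = gossypol at 36 µM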
Gal4-VP16 ctr: Gal4-VP16 luciferase reporter inhibitors, counter-screen for COUP-TFII antagonist project, cell-based, luminescence, HEK293. inhibition, % at 8.5 µM. shares compounds with NR2F2 inh. AID 687007, 2013. actives 25% (n = 2,500); in the data active = inhibition above about 13%
NR2F2 inh conf: NR2F2 transcriptional activity inhibitors, confirmation, cell-based, luciferase reporter, HEK293, triplicate; shares compounds with NR2F2 inh; HEK293 NGFI-A luciferase reporter, luminescence; actives 45% (n = 2,500); inhibition, % at 8.5 µM; AID 687008, 2013;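 active = mean inhibition over three repeats above a set limit taken from the earlier primary screen, cut at about 38% in these data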;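 also: 100% = cells given the luciferase reporter alone without the COUP-TF2 vector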
The depositor's hits bear a star; . = no result given. Hits are enriched below; roughly 1.3% of the tested compounds scored in any of these assays.

SMILES	NR2F2 inh	SRC3 inh	LRH-1 inv ag	NCOA2 inhibitor	Gli-Sufu antag	SRC1 inh	Gal4-VP16 ctr	NR2F2 inh conf
CC(=O)c1ccc(N2CCN(S(=O)(=O)c3ccc4c(c3)CC(C)N4C(C)=O)CC2)cc1 (stereo not drawn)	59*	19	41	5	57*	13	-2	44*
CC1=C(CO)C(=O)OC([C@@H](C)C2CC[C@H]3C4C[C@H]5O[C@]56[C@@H](O)C=CC(=O)[C@]6(C)C4CC[C@]23C)C1 (stereo partly drawn)	44*	20	62	68*	16	14	49*	41*
O=C(O)Cc1ccc(C(=O)c2ccccc2)s1	13	-10	-8	-19	2	-13	.	.
N#Cc1[nH]nc2nc[nH]c(=O)c12	1	.	.	-9	.	.	.	.
CCCCCCCCN1C(=O)[C@@H](CC(=O)NCCC(C)C)C[C@@]2(C(=O)OC)C1=C[C@H](C1CCCC1)O[C@@H]2C	-20	.	.	-11	.	.	.	.
Cc1cccc(C)c1OCc1cc(C(=O)N(Cc2c(C)nn(C)c2C)C2CC2)no1	51*	23	12	10	44	19	0	32
NC(=O)c1sc2nc3c(c(-c4cccnc4)c2c1N)CCC3	-2	19	-1	-8	-4	10	.	.
O=C(c1ccccc1F)N1CCN(S(=O)(=O)c2ccc3c(c2)OCCO3)CC1	42*	5	-9	40	-4	12	-13	13
C=CCCC1CN(Cc2ccc(OC)cc2)S(=O)(=O)c2c(Oc3ccc(OC)cc3)cccc2O1 (stereo not drawn)	-4	.	.	-19	.	.	.	.
CC(=O)c1c(C)[nH]c(C(=O)OCC(=O)Nc2ccc(Cl)c(S(=O)(=O)N(C)C)c2)c1C	45*	19	19	14	19	10	-3	14
O=C(c1cc(COc2ccc3ncccc3c2)on1)N1CCCCCC1	43*	26	34	11	48	12	4	49*
CCC(C)NS(=O)(=O)c1ccc(S(=O)(=O)N(CCc2ccc(OC)c(OC)c2)Cc2cccs2)cc1 (stereo not drawn)	58*	-5	15	29	1	-8	9	48*
O=S1(=O)c2cc(Cl)ccc2N2CCC[C@@H]2CN1Cc1ccc(Cl)c(Cl)c1	6	.	.	20	.	.	.	.
O=[N+]([O-])c1ccc(Cl)c(C2Nc3cccc4cccc(c34)N2)c1	41*	17	15	32	11	-26	1	0
O=C(c1ccccc1)C1CCN(c2ncnc3sccc23)CC1	74*	.	.	.	.	.	6	62*
COC(=O)C1=C(C)N(Cc2cccc(C(F)(F)F)c2)C(=NCc2ccc3c(c2)OCO3)NC1c1cccc(Cl)c1 (stereo not drawn)	-2	.	.	12	.	.	.	.
CCOC(=O)c1c(-c2ccccc2)csc1NC(=O)CSc1nc(N)cc(N)n1	61*	3	9	21	26	15	7	27
Cc1cc(N2CCN(C(=O)Oc3ccc(-c4ccccc4)cn3)CC2)c2ccccc2n1	87*	.	.	31	.	.	5	38*
CCOC(=O)N1CCN(C(=O)c2ccc3c(c2)NC(=O)/C(=C\c2ccc(OC)c(OC)c2)S3)CC1	7	-6	-15	12	-3	13	.	.
N=C1C=CC(=C(c2ccc(N)cc2)c2ccc(N)cc2)C=C1	46*	55	46	-19	51	30	14*	63*
Cc1ccc(C(=O)N/N=C/c2ccc([N+](=O)[O-])s2)cc1	53*	56	47	83*	-29	48	84*	93*
CC(C)(C)CCNc1nc(-c2ccccn2)nnc1-c1ccccc1	52*	.	.	.	.	.	4	14
CCc1ccc(C(O)c2ncc(-c3cccc(C)c3)[nH]2)cc1 (stereo not drawn)	-9	-8	-23	-27	.	-13	.	.
O=C(C(=O)N1CCN(C(=O)C2CCCC2)CC1)c1cccc(C(F)(F)F)c1	-7	.	.	11	.	.	.	.
COc1cc(SC)ccc1C(=O)Nc1nc2ccccc2[nH]1	100*	92*	93*	95*	93*	93*	96*	108*
SMILES	NR2F2 inh	SRC3 inh	LRH-1 inv ag	NCOA2 inhibitor	Gli-Sufu antag	SRC1 inh	Gal4-VP16 ctr	NR2F2 inh conf
CC(C)C(=O)N1CCN(c2nc3ccc(Cl)cc3s2)CC1	-4	-34	-78	-24	-82	-71	.	.
CN(CC(=O)Nc1ccccc1Cl)C(=O)c1cccc(S(=O)(=O)N2CCN(c3ccccc3)CC2)c1	43*	10	10	-5	46	2	6	19
C[C@H](O)[C@@H]1C(=O)N2CCc3ccc(-c4ccccc4)cc3[C@@H]2C[C@@H]1N(C)C(=O)Nc1cc(Cl)cc(Cl)c1	9	-4	-18	-18	-11	5	.	.
CN(C)c1ccc(CNC(=O)C2(C)Cc3c(-c4ccc5c(c4)OCO5)ccnc3O2)cc1 (stereo not drawn)	7	-2	-3	-1	.	-3	.	.
CCCCC[C@H](C)N1C[C@H](COCc2ccccc2)Oc2cc(N3CCC[C@H]3COC)ccc2S1(=O)=O	2	.	-51	-1	.	.	.	.
CC(=O)Nc1ccc(N2C(=O)CSC2c2ccc(F)cc2)cc1 (stereo not drawn)	-6	5	-4	-11	1	-2	.	.
Cc1ccc(/C=C2\SC(=S)N(CCCC(=O)Nc3ccccn3)C2=O)cc1	81*	57	42	89*	47	48	40*	35
CCOC(=O)N1CCC(NC(=O)C2CCCN(Cc3nc(-c4ccc(CC)cc4)oc3C)C2)CC1 (stereo not drawn)	54*	38	31	19	31	4	0	45*
Nc1ccc(-c2ncc(-c3ccccc3)o2)cc1	79*	15	34	80*	24	21	72*	62*
CC1(C(=O)N2CCC(Oc3cccnc3)CC2)CC1	18	.	.	-5	.	.	.	.
CCCNC1=C(N(C(C)=O)c2cccc(F)c2)C(=O)c2ccccc2C1=O	57*	40	79*	58*	85*	28	12	-2
O=S1(=O)N[C@@H](Cc2ccccc2)COc2cc(NCCCN3CCOCC3)ccc21	15	.	.	6	.	.	.	.
O=C(NCCc1ccccc1Cl)[C@@H]1CCCN1C(=O)[C@@H](NS(=O)(=O)c1ccc(F)cc1F)C1CCCCC1	-21	.	.	-10	.	.	.	.
O=C(Nc1nc(-c2ccc3c(c2)OCCO3)cs1)c1ccc(S(=O)(=O)N2CCCCC2)cc1	-4	36	6	18	-3	22	.	.
CC(C)C[C@@H]1COc2cccc(NCCO)c2S(=O)(=O)N1	-9	.	.	8	.	.	.	.
